# Values without a mark were called inactive. No rule for the calls is given here.
# Test system: Aerobactin synthetase IucA (Klebsiella pneumoniae hvKP1)
# Experiment: Biochemical IucA enzyme inhibition primary screen of the Spectrum library (AID 1346200);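 also: 100% = wells without compound and 0% = wells lacking enzyme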
# Conditions: malachite green pyrophosphate, A620, at 8 µM, stronger effect = lower value
row,SMILES,activity remaining
1,Cc1c(C)c2c(c(C)c1O)CCC(C)(CCCC(C)CCCC(C)CCCC(C)C)O2 (stereo not given),105%
2,COC(=O)C[C@H]1C2(C)CC34OC5(C)O[C@@]6([C@H](OC(C)=O)C(OC(C)=O)[C@]7(C)C(/C(=C(/O)C(C)C)C(=O)O[C@H]7c7ccoc7)[C@@]6(O5)[C@H](OC(C)=O)[C@@]3(O)C2OC(=O)C(C)C)[C@]14C (stereo not given in full),104%
3,O=C(CCCN1CCN(c2ccccn2)CC1)c1ccc(F)cc1,124%
4,CN(C)c1ccc(C(=C2C=CC(=[N+](C)C)C=C2)c2ccc(N(C)C)cc2)cc1,118%
5,C=Cc1c(C)/c2[n-]/c1=C\c1[n-]c(c(CC)c1C)/C=c1\[n-]c3c(c1C)C(=O)C(C(=O)[O-])C=3c1[n-]c(c(C)c1CCC(=O)[O-])\C=2.[Cu].[Na+].[Na+] (stereo not given),77.9%
6,COC(=O)C1=CO[C@@H](O[C@@H]2O[C@H](CO)[C@@H](O)[C@H](O)[C@H]2O)[C@H]2C1C(=O)C[C@@H]2C (stereo not given in full),112%
7,COC(=O)c1c(OC)cc2c(c1C)Oc1c(Cl)c(OC(C)=O)c(Cl)c(C)c1C(=O)O2,98.6%
8,COc1ccc(C(=O)CC(=O)c2ccc(C(C)(C)C)cc2)cc1,104%
9,CCCc1cc(OC)c2c(c1)OCO2,106%
10,CCCCC(CC)CN=C(N)NC(N)=NCCCCCCN=C(N)NC(N)=NCC(CC)CCCC (stereo not given),98.4%
11,C/C=C(/C(=C/C)c1ccc(O)cc1)c1ccc(O)cc1,115%
12,COc1ccc2c(c1)OCC(Cc1ccc(OC)c(O)c1)C2=O (stereo not given),115%
13,COC(=O)Nc1nc2ccc(S(=O)c3ccccc3)cc2[nH]1 (stereo not given),110%
14,CNCc1ccccc1,108%
15,COC(=O)Nc1nc2ccc(Sc3ccccc3)cc2[nH]1,114%
16,COc1ccccc1/C=C\C(=O)O,90.4%
17,CC(=O)O[C@@H]1CC(=O)[C@@]2(C)C(CC(=O)[C@]3(C)C2CC[C@@]2(C)[C@H](c4ccoc4)OC(=O)C4OC423)C1(C)C (stereo not given in full),92.3%
18,COc1ccnc(CS(=O)c2nc3ccc(OC(F)F)cc3[nH]2)c1OC (stereo not given),127%
19,C#C[C@]1(O)CCC2C3CCc4cc(O)ccc4C3CC[C@@]21C (stereo not given in full),105%
20,Cc1occc(=O)c1O,102%

row,SMILES,activity remaining
1,C=C1c2c(Cl)ccc(O)c2C(O)=C2C(=O)[C@]3(O)C(O)=C(C(N)=O)C(=O)[C@@H](N(C)C)[C@@H]3[C@@H](O)[C@H]12,109%
2,NC(=O)c1ccccc1O,88.1%
3,Oc1cccc(O)c1,116%
4,C[C@]12C=CC(=O)C=C1CCC1C3C[C@@H](O)[C@](O)(C(=O)CO)[C@@]3(C)C[C@H](O)[C@@]12F (stereo not given in full),125%
5,COc1ccc(C(=O)/C=C/c2ccccc2)cc1,106%
6,COc1ccc2ccc(=O)oc2c1CC=C(C)C,106%
7,CN(Cc1cnc2nc(N)nc(N)c2n1)c1ccc(C(=O)NC(CCC(=O)O)C(=O)O)cc1 (stereo not given),121%
8,CCc1ccc2c(O)c3c(cc2c1C(=O)OC)C(=O)c1c(O)ccc(O)c1C3=O,115%
9,CCC(=O)O[C@H]1[C@H](O[C@@H]2[C@@H](C)[C@H](O[C@H]3C[C@@](C)(OC)[C@@H](O)[C@H](C)O3)[C@@H](C)C(=O)O[C@H](CC)[C@@](C)(O)[C@H](O)[C@@H](C)C(=O)[C@H](C)C[C@@]2(C)O)O[C@H](C)C[C@@H]1N(C)C,121%
10,C/C=C/C(=O)N(CC)c1ccccc1C,112%
11,CCCCC(=O)O[C@]1(C(=O)CO)[C@@H](C)CC2C3CCC4=CC(=O)C=C[C@]4(C)[C@@]3(F)C(O)C[C@@]21C (stereo not given in full),121%
12,CC(=O)Oc1ccc(-c2cc(=O)c3c(OC(C)=O)cc(OC(C)=O)cc3o2)cc1,122%
13,CC(=O)O[C@H]1C[C@@]2(C)[C@@H](C[C@@H](O)C3[C@]2(C)CC[C@H]2[C@H](C)[C@H](O)CC[C@]32C)/C1=C(/CCC=C(C)C)C(=O)O (stereo not given in full),110%
14,C/C1=C/CC(C)(C)/C=C/C/C(C)=C/CC1,122%
15,COc1c2c(cc3c1OCO3)C13C=C[C@H](OC)CC1N(C2)CC3O (stereo not given in full),107%
16,NCCC(=O)N[C@@H](Cc1cnc[nH]1)C(=O)O,106%
17,COc1ccc2c(c1OC)C(=O)O[C@H]2[C@H]1c2c(cc3c(c2OC)OCO3)CCN1C,116%
18,COc1cc2c(cc1OC)C(=O)OC2,110%
19,CN(N=O)C(=O)N[C@@H]1[C@@H](O)[C@H](O)[C@@H](CO)O[C@@H]1O,112%
20,COC1CC2CCC(C)C(O)(O2)C(=O)C(=O)N2CCCCC2C(=O)OC(C(C)CC2CCC(O)C(OC)C2)CC(=O)C(C)/C=C(\C)C(O)C(OC)C(=O)C(C)CC(C)/C=C/C=C/C=C/1C (stereo not given),107%

# — PubChem BioAssay
